Sampled rows, rich in hits. Any-hit rate of the full collection: about 6.2%.
MARV entry inh: qHTS for inhibitors of binding or entry into cells for Marburg Virus | Potency, µM (highest dose often 37.8 µM), for inactives: at the highest dose activity change, negative = inhibition, actives largely listed as inhibitors | AID 540276, 2011 | 300,000 tested, 1.8% active | Marburg virus pseudotyped entry inhibition, cell reporter; calls by dose curve; tested in HEK293 cells; also: potency is read from the fitted curve at half-maximal effect
Lassa entry inh: qHTS for Inhibitors of binding or entry into cells for Lassa Virus | 300,000 tested, 1.2% active | Lassa virus pseudotype entry inhibition, cell reporter | Potency, µM (top dose mostly 37.9 µM), for inactives: at the top dose activity change, negative = inhibition, most hits filed as inhibitors; calls by dose curve; tested in HEK293 cells; also: potency is read from the fitted curve at half-maximal effect; nearly all actives have a fitted effect of over 50% in size
HCMV antiviral: qHTS Assay for inhibitors of the human cytomegalovirus (HCMV). HFF cells, HCMV-luciferase reporter, 72 h; active compounds read low. AID 1259415, 2018. activity change, negative = inhibition, % at 57.5 µM. 410,000 tested, 4.5% active; in the data active = activity change below about -60%; inconclusive = no clear call, values can overlap the other calls; inactive = above about -39%
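Steps: HFFs plated, 16 h 37C; compounds added; HCMV-luciferase added to MOI 1 PFU/cell; 72 h 37C; OneGlo reagent, 5 min room temperature; luminescence read, normalized to controls.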
FMDV antiviral: High Throughput Screening for Foot and Mouth Disease Virus Antivirals; FMDV antiviral cell-based qHTS; Potency, µM (highest dose often 57.9 µM), without a hit: at the top dose activity change, negative = inhibition, actives largely listed as inhibitors; 410,000 tested, 1.2% active; AID 1159524, 2015; calls by dose curve; tested in HEK293T cells; also: read-out not given here; potency is read from the fitted curve at half-maximal effect; nearly all actives have a fitted effect of over 45% in size
The depositor's hits bear a star; ? = inconclusive; / = not tested or not shown; + = active, no number; [ ] = dose if it differs, or a comment. % is scaled to controls: 0 for no effect and ±100 for the full control effect.

SMILES | MARV entry inh | Lassa entry inh | HCMV antiviral | FMDV antiviral
O=C(Cc1c(Cl)cccc1Cl)OCC(=O)N1CCc2ccccc2C1 | 30.0% | 25.5% | -101.3* | 2.8%
COc1cccc(CSc2nnc(-c3ccncc3)n2N)c1 | ? | ? | -68.5* | -2.4%
Oc1c(Cl)cc(Cl)cc1/C=N/NC(=S)NC1CC2C=CC1C2 (centres undefined) | ? | ? | -67.8* | -24.2%
Cn1c(SCc2nc(-c3ccc(Cl)cc3)no2)nnc1-c1ccco1 | / | / | -24.2 | -20.1%
CC(C)(O)C1C2OC(=O)C1C1(O)CC3OC34C(=O)OC2C14C (centres undefined) | / | / | -75.8* | -21.1%
CCc1c(C(=O)NCCc2cccc(C)c2)[nH]c(C)c1C(C)=O | ? | 3.55µM* | -16.7 | 22.7%
O=C(Cn1cccc1C(=O)c1ccccc1)NCc1cccs1 | 6.3% | 13.1% | -6.9 | 17.2%
CCOC(=O)C1CCCN(C(=O)CCC(=O)Nc2ccc3nc(N4CCOCC4)cc(C)c3c2)C1 (centres undefined) | 10.5% | ? | 98.5 | 25.2%
COc1ccc(C(=O)Nc2nc(-c3ccc(Br)cc3)ns2)cc1 | 3.8%[46.1 µM] | ? | ? | ?
CCOC(=O)c1[nH]c(C)c(C(=O)N2CCc3ccccc32)c1C | ? | ? | -91.7* | -11.1%
COc1ccccc1NC(=O)CN1C(=O)C(c2ccc(F)cc2)=NC12CCCCC2 | 10.6%[46.1 µM] | -9.9%[46.1 µM] | -38.9 | 5.4%
CC(C)N1C(=O)CCC1C(=O)N1CCN(c2ccccn2)CC1 (centres undefined) | -7.3% | -9.7% | 10.0 | -13.9%
CCOC(=O)C1(Cc2ccc(OC)cc2)CCN(C(=O)[C@@H]2CCCN2C(C)=O)CC1 | / | / | 0.2 | 39.6%
COC(=O)C1=C2SC(C)C(=O)N2C(N)=C(C#N)C1c1ccc(OC)c(OC)c1 (centres undefined) | 11.2% | ? | -6.6 | -20.6%
O=c1c2ccccc2nc(/C=C/c2cccnc2)n1Cc1ccccc1 | ? | ? | -97.6* | -16.3%
C=C(C(=O)c1ccccc1)C(C)C(=C)C(=O)c1ccccc1 | 7.94µM* | 17.8µM* | -99.9* | ?
Cc1ccc(O)c(C(=O)c2cnc3c(c2)COc2ccc(C)cc2-3)c1 | ? | -6.5% | -26.9 | -16.4%
O=C(NNC(=S)NC(=O)c1ccccc1Cl)c1cccc([N+](=O)[O-])c1 | 9.2% | -2.0% | -14.7 | -13.4%
NC(=O)c1c(NC(=O)CS(=O)(=O)c2ccc(Cl)cc2)sc2c1CCCC2 | / | 13.0%[46.1 µM] | 0.0 | 0.0%
Cc1ccc2c(ccn3cc4c(c(=O)n(C)c(=O)n4C)c23)c1 | ? | ? | -6.1 | -15.4%
C/C(=N\NC(N)=S)C1(C)CC2(CC(C)(C)OC2=O)C(=O)O1 (centres undefined) | 1.0% | ? | 19.9 | -4.7%
CCOC(=O)C1CCN(C(=O)c2n[nH]c(=O)c3ccccc23)CC1 | 1.9%[46.1 µM] | 0.8% | -3.8 | 23.6%
COc1ccccc1C(NC(=O)C1CCCCC1)c1c(O)ccc2ccccc12 (centres undefined) | ? | 5.2% | -102.0* | -10.8%
CC(=O)c1c(C)[nH]c(C(=O)NCCc2cccc(C)c2)c1C | -28.6% | -24.7% | 89.3 | 3.5%
CNC(=S)N1CCc2cc(OC)c(OC)cc2C1COc1ccc(OC)cc1 (centres undefined) | ? | ? | 271.8 | 3.4%
SMILES | MARV entry inh | Lassa entry inh | HCMV antiviral | FMDV antiviral
Cc1ccc(C)c(NC(=S)NC(NC(=O)Cc2cccc3ccccc23)C(Cl)(Cl)Cl)c1 (centres undefined) | 12.6µM* | 7.94µM* | -97.7* | -22.4%
CCc1ccccc1NC(=O)CN1CCN(C(=O)COc2ccccc2C#N)CC1 | / | / | ? | -25.8%
COc1cc2c3nnc(-c4ccccc4)c-3cn(Cc3ccc(F)cc3)c2cc1OC | ? | -14.7% | -66.0* | ?
CCC(=O)N1CCc2cc(OC)c(OC)cc2C1COc1ccc(OC)cc1 (centres undefined) | ? | -29.7% | 151.5 | -11.1%
O=C(O)c1cccc(NC(=O)c2ccc(S(=O)(=O)c3ccccc3)cc2)c1 | ? | 5.3% | 21.4 | -13.2%
COc1ccc(-c2n[nH]c(C)c2-c2cscn2)c(O)c1 | / | / | ? | -10.6%
O=C(O)c1ccc(C(=O)C(=O)c2ccccc2)cc1 | 17.9%[46.1 µM] | 0.4% | 0.0 | 15.4%
N#Cc1c(C#N)c(SSc2c(C#N)c(C#N)c(N)n2-c2ccccc2)n(-c2ccccc2)c1N | ? | 21.1% | -4.3 | 39.8µM*
O=C(CSc1nnc(C2CC2)n1C1CC1)c1cc(F)ccc1F | ? | 0.3% | -3.6 | 21.3%
O=c1cc(CO)[nH]nc1CO | / | / | -27.4 | -10.9%
CCOC(=O)c1[nH]c(C)c(C(=O)OCC)c1C | / | / | 84.6 | 28.6%
CC(=O)NC(Cc1ccc(N(CCCl)CCCl)cc1)C(=O)O (centres undefined) | ? | -29.4% | -24.8 | /
CCn1c(/C=C\c2ccccc2C)nc2ccccc2c1=O | / | / | -9.2 | 2.2%
O=C(CCc1nnc2n(Cc3ccccc3)c(=O)c3ccccc3n12)NCCCN1CCCCC1 | ? | 24.2%[46.1 µM] | -62.0* | 6.2%
CCc1cc(C(=O)Cc2ccc(F)cc2)c(O)cc1O | ? | ? | -77.2* | -0.1%
Cc1ccc(NC(=O)C2CCN(S(=O)(=O)c3ccc(N4CCCC4=O)cc3)CC2)cc1Cl | ? | ? | -85.6* | -28.2%
CCc1ccc(OCC(=O)NC(NC(=S)Nc2ccccc2C)C(Cl)(Cl)Cl)cc1 (centres undefined) | ? | ? | ? | -9.1%
COCCCN1C(=O)C(CC(=O)NC2CCCC2)CC(C(=O)N(C(C)C)C(C)C)=C1C (centres undefined) | / | / | 4.8 | -14.7%
COc1ccccc1-n1c(/C=C/c2ccccc2)nc2ccccc2c1=O | / | -3.1%[46.1 µM] | 18.3 | -2.5%
CCOC(=O)c1c(NC(=O)c2ccc(S(=O)(=O)N3CCC(C)CC3)cc2)sc2c1CCN(C(C)C)C2 | / | 1.3%[46.1 µM] | -18.0 | -18.7%
Cc1cc(N2CCCC2=O)cc(C)c1S(=O)(=O)NCCOc1ccccc1 | -24.9% | -1.1% | -77.3* | /
COc1ccc(C(=O)N2CCCCC2)cc1S(=O)(=O)Nc1ccccc1 | 13.7% | 11.5% | ? | /
COc1ccc(-c2nsc(NC(=O)C(C)Oc3ccc(Cl)c(C)c3)n2)cc1 (centres undefined) | 0.6%[46.1 µM] | 6.7%[46.1 µM] | -64.7* | ?
N#Cc1cc2c(=O)n3ccccc3nc2n(-c2ccc(Cl)cc2)c1=O | / | / | -60.0* | 4.6%
O=C(COC(=O)Cc1c(Cl)cccc1Cl)NCc1ccccc1 | / | / | -67.9* | -23.9%
Cc1[nH]c2ccc(Br)cc2c(=S)c1C/C=C/Cl | / | / | 5.9 | -6.7%
COc1ccc(C(=O)Nc2ccccc2N2CCCCC2)cc1[N+](=O)[O-] | / | / | -62.7* | ?

Source: PubChem
